A selection: hits, their analogues and other compounds. The true share with any hit is near 19%.
IL-1B inflam inh = qHTS for Inhibitors of Inflammasome Signaling: IL-1-beta AlphaLISA Primary Screen; THP-1 LPS/ATP IL-1B secretion, AlphaLISA, 16 h; active compounds read low; activity change, % at 57.5 µM; 360,000 tested, 4.7% active; AID 743279, 2014; in the data active means activity change below about -50%; inconclusive means mostly about -30% to -49%
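Secreted IL-1B measured by AlphaLISA bead assay after 16 h compound exposure of THP-1 cells; compounds (final up to 57.5 uM) added 1 h before LPS (250 ng/mL) and ATP (1.25 mM) stimulation; lower signal means less secretion.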
DT40 TDP1 CPT = qHTS for Inhibitors of human tyrosyl-DNA phosphodiesterase 1 (TDP1): qHTS in cells in presence of CPT; AID 686979, 2013; chicken DT40 Tdp1-/-;hTDP1 cells + 20 nM CPT, ATP luminescence, 48 h; 420,000 tested, 12% active; Potency, µM (highest dose often 46.2 µM), for inactives: at the highest dose activity change, negative = growth inhibition, usual class: inhibitors; further: potency means the concentration at half of the fitted maximal effect; nearly all actives have a fitted effect of over 55% in size
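Chicken DT40 Tdp1-/- cells complemented with human TDP1, 400 cells/well, exposed to compounds plus 20 nM camptothecin for at least 48 h at 37 C; viability read as ATP content by CellTiter-Glo luminescence.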
HT1080 IDH1KD tx = qHTS for induction of synthetic lethality in tumor cells producing 2HG: qHTS for the HT-1080-IDH1KD cell line; HT-1080 IDH1 knockdown viability, ATP luminescence, 48 h; Potency, µM (highest dose often 46.1 µM), inactives show at the top dose activity, negative = toxicity, actives largely listed as cytotoxic; 360,000 tested, 2% active;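 further: potency means the concentration at half of the fitted maximal effect; 0% = DMSO wells and -100% = cell-free medium wells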
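After a 2 h attachment period, IDH1KD HT-1080 cells took pin-transferred compound for 48 h at 37 °C; ATP-based luminescence after 10 min room-temperature reagent incubation reported viability.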
TDP1 cell noCPT = qHTS for Inhibitors of human tyrosyl-DNA phosphodiesterase 1 (TDP1): qHTS in cells in absence of CPT | 420,000 tested, 15% active | AID 686978, 2013 | DT40 Tdp1-/- hTDP1 cells, no CPT, ATP luminescence, 48 h | Potency, µM (doses to about 46.2 µM), for the others: top-dose activity change, negative = growth inhibition, most hits filed as inhibitors; further: potency means the concentration at half of the fitted maximal effect; nearly all actives have a fitted effect of over 55% in size
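Luminescent ATP content (CellTiter-Glo) served as the growth readout. Knockout chicken DT40 cells expressing human TDP1 were exposed to compounds without camptothecin for a minimum 48 hr at 37 °C.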
HT1080NT lethal = qHTS for induction of synthetic lethality in tumor cells producing 2HG: qHTS for the HT-1080-NT fibrosarcoma cell line; Potency, µM (titrated, usually from 46.1 µM), for the others: top-dose activity, negative = less viability, actives largely listed as cytotoxic; 360,000 tested, 1.6% active; HT-1080-NT fibrosarcoma viability, CellTiter-Glo ATP luminescence, 48 h;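 further: NT is the 2HG producing partner of a matched IDH1 knockdown line; potency means the concentration at half of the fitted maximal effect; 0% = DMSO-treated cells and -100% = media-only wells without cells; nearly all actives have a fitted effect of over 55% in size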
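Fibrosarcoma NT cells, 750 per well in 5% FBS RPMI, were exposed to compound for 48 hours. Viability: CellTiter-Glo luminescence.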
Numbers without * were called inactive; [ ] = another dose, or the depositor's remark. Unless noted, the call rests on the fitted dose curve; in most records, active means well fitted curve in the direction sought with a large enough effect; inconclusive means small, poorly fitted or top-dose-only effect, or another doubt; inactive means no such curve, though single readings can be large; an effect the other way counts as inactive or inconclusive. Unless noted, on the % scale 0 is the no-effect control and ±100 the full control effect.

Screening CCCCCCC(=O)Nc1ccc(C(=O)N/N=C/c2cccnc2)cc1 returned IL-1B inflam inh 7.7, DT40 TDP1 CPT -13.1%, HT1080 IDH1KD tx 8.2µM*, TDP1 cell noCPT -5.2% and HT1080NT lethal 23.1µM*.
For COCCC(=O)N1CCOCC1c1cc(C(=O)NCc2ccccc2)no1 (stereo not drawn) the results were IL-1B inflam inh 35.4, DT40 TDP1 CPT -5.5%, HT1080 IDH1KD tx 16.1%, TDP1 cell noCPT -2.5% and HT1080NT lethal inconclusive.
`[O-]/[N+](=C\c1ccco1)c1ccc(Cl)cc1` gave IL-1B inflam inh -3.1, DT40 TDP1 CPT inconclusive, HT1080 IDH1KD tx 0.0%, TDP1 cell noCPT inconclusive and HT1080NT lethal -1.4%.
For CN(c1nc2ccccc2nc1Cl)S(=O)(=O)c1ccccc1 the results were IL-1B inflam inh -6.1, DT40 TDP1 CPT inconclusive, HT1080 IDH1KD tx 3.6%, TDP1 cell noCPT 23.1µM* and HT1080NT lethal -3.5%.
CCOc1ccc(N(CC(=O)N2CCN(c3ccccc3OC)CC2)S(=O)(=O)c2ccc(F)cc2)cc1 was read as IL-1B inflam inh inactive, DT40 TDP1 CPT inconclusive, HT1080 IDH1KD tx -9.4%, TDP1 cell noCPT inconclusive and HT1080NT lethal 0.1%.
For FC(F)(F)c1ccccc1-c1nc(Nc2ccncc2)c2ccccc2n1 the results were DT40 TDP1 CPT inconclusive and TDP1 cell noCPT -62.7%.
CCN1CC(CN(C)Cc2nc(-c3ccc(C(F)(F)F)cc3)no2)CC1=O (stereo not drawn) was read as IL-1B inflam inh -7.8, DT40 TDP1 CPT inconclusive, HT1080 IDH1KD tx -23.7%, TDP1 cell noCPT 18.4µM* and HT1080NT lethal inconclusive.
Screening COc1ccc(Cn2c(CNC(=O)Cc3cccc([N+](=O)[O-])c3)nc3cccnc32)cc1 returned DT40 TDP1 CPT -20.5% and TDP1 cell noCPT inconclusive.
O=C(NCc1ccccn1)c1ccc2c(c1)N(Cc1ccccc1)CCS2 was read as IL-1B inflam inh -23.8, DT40 TDP1 CPT inconclusive, HT1080 IDH1KD tx -27.7%, TDP1 cell noCPT inconclusive and HT1080NT lethal -14.7%.
Screening O=C(NC(=S)N1CCN(c2ccc(F)cc2)CC1)C12CC3CC(CC(C3)C1)C2 returned IL-1B inflam inh -2.0, DT40 TDP1 CPT inconclusive, HT1080 IDH1KD tx 13.9%, TDP1 cell noCPT inconclusive and HT1080NT lethal -1.0%.
For CSc1nc(NCCOCCO)c2sc3nc(-c4ccco4)c4c(c3c2n1)CCC4 the results were IL-1B inflam inh -13.7, DT40 TDP1 CPT 18.4µM*, HT1080 IDH1KD tx -4.3%[9.24 µM], TDP1 cell noCPT 16.4µM* and HT1080NT lethal inconclusive.
For Cc1sc2ncnc(N3CCC(C(=O)N(C)CC(=O)Nc4ccc(Cl)c(C(F)(F)F)c4)CC3)c2c1C the results were IL-1B inflam inh -54.9*, DT40 TDP1 CPT inconclusive, HT1080 IDH1KD tx 16.4µM*, TDP1 cell noCPT 14.6µM* and HT1080NT lethal inconclusive.
`Cc1ccc2nc(NCc3ccc(F)cc3)c3nncn3c2c1` gave IL-1B inflam inh -15.9, DT40 TDP1 CPT inconclusive, HT1080 IDH1KD tx -2.4%, TDP1 cell noCPT inconclusive and HT1080NT lethal 0.2%.
For CCN1CCC(N[C@H]2C[C@@H](C(=O)NC)N(Cc3cccc4ccccc34)C2)CC1 the results were DT40 TDP1 CPT -7.7%[9.04 µM] and TDP1 cell noCPT inconclusive.
`N#Cc1c(NC(=O)c2ccccc2)sc2c1CCCCC2` gave IL-1B inflam inh inconclusive, DT40 TDP1 CPT 2.6%, HT1080 IDH1KD tx -8.5%, TDP1 cell noCPT inconclusive and HT1080NT lethal -3.0%.
N#Cc1c(Cl)nc2c(c1C#N)CCCC2 was read as IL-1B inflam inh -4.0, DT40 TDP1 CPT 5.8%, HT1080 IDH1KD tx -3.0%, TDP1 cell noCPT 18.4µM* and HT1080NT lethal 2.9%.
`O=[N+]([O-])/C=C\c1ccc(N2CCCC2)c(F)c1` gave IL-1B inflam inh -55.5*, DT40 TDP1 CPT 7.31µM*, HT1080 IDH1KD tx 3.26µM*, TDP1 cell noCPT 2.59µM* and HT1080NT lethal inconclusive.
For S=C(NCC1CC1)N/N=C/c1ccccc1Cl the results were IL-1B inflam inh 5.9, DT40 TDP1 CPT inconclusive, HT1080 IDH1KD tx 9.1%, TDP1 cell noCPT 23.1µM* and HT1080NT lethal 8.1%.
Screening O=C(NCC1CCCN1S(=O)(=O)c1cccs1)C(=O)Nc1ccccc1F (stereo not drawn) returned IL-1B inflam inh 7.9, DT40 TDP1 CPT inconclusive, HT1080 IDH1KD tx -2.9%, TDP1 cell noCPT inconclusive and HT1080NT lethal -1.6%.
Screening CCCC(=O)N1CCCC1(C)C(=O)NCCc1ccccn1 (stereo not drawn) returned IL-1B inflam inh 19.8, DT40 TDP1 CPT -2.7%, HT1080 IDH1KD tx 18.6%, TDP1 cell noCPT 6.4% and HT1080NT lethal 14.1%.
For COc1ccc(NS(=O)(=O)c2ccc3c(c2)NC(=O)C(C)S3)cc1 (stereo not drawn) the results were IL-1B inflam inh 47.5, DT40 TDP1 CPT inconclusive, HT1080 IDH1KD tx -12.8%, TDP1 cell noCPT inconclusive and HT1080NT lethal -8.6%.
`Cc1ccccc1-c1nc(SCc2cccnc2)c2c(=O)n(C)c(=O)n(C)c2n1` gave IL-1B inflam inh 36.8, DT40 TDP1 CPT 2.7%, HT1080 IDH1KD tx 15.7%, TDP1 cell noCPT -23.9% and HT1080NT lethal 13.2%.
For CCN1CN(CCc2ccccc2)CNC1=S the results were IL-1B inflam inh 25.3, DT40 TDP1 CPT -3.9%, HT1080 IDH1KD tx 9.5%, TDP1 cell noCPT -1.3% and HT1080NT lethal 1.1%.
`O=S(=O)(c1ccc(Cl)cc1)c1nnn2c1nc(N1CCCCC1)c1sccc12` gave DT40 TDP1 CPT 20.6µM* and TDP1 cell noCPT 16.4µM*.
Cc1ccc(S(=O)(=O)N(C)c2nc3ccccc3[nH]c2=S)cc1 was read as IL-1B inflam inh 0.0, DT40 TDP1 CPT inconclusive, HT1080 IDH1KD tx 3.5%, TDP1 cell noCPT inconclusive and HT1080NT lethal 11.9%.
COC(=O)/C(=C\c1ccc([N+](=O)[O-])o1)NC(=O)c1ccccc1 was read as IL-1B inflam inh 5.5, DT40 TDP1 CPT 14.1µM*, HT1080 IDH1KD tx -14.3%, TDP1 cell noCPT 11.2µM* and HT1080NT lethal inconclusive.
N=c1ccn(Cc2c(Cl)cccc2Cl)cc1 was read as IL-1B inflam inh -12.9, DT40 TDP1 CPT 1.3µM*, HT1080 IDH1KD tx inconclusive, TDP1 cell noCPT 0.651µM* and HT1080NT lethal inconclusive.
`Cn1c(=O)c2c(SCc3ccccn3)nc(CC(C)(C)C)nc2n(C)c1=O` gave IL-1B inflam inh 43.6, DT40 TDP1 CPT 20.6µM*, HT1080 IDH1KD tx 8.3%, TDP1 cell noCPT 20.6µM* and HT1080NT lethal 4.4%.
